D1 agonist: activates the human D1 dopamine receptor; 1% of 360,000 active; activation, % at 2 µM; HEK293 T-REx D1 cells, calcium flux, agonist mode; P21728; in the data active = activation above about 30%; also: 0% is about no effect
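Agonism was scored from calcium flux recorded over 180 s (1 read/s) after pintool compound addition, following a 10-cycle baseline. Cells were inducible force-coupled HEK293 TREx D1, plated overnight at 30 C and loaded with no-wash calcium dye.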
TRPV1 potentiator: enhances activation of the human vanilloid receptor TRPV1. 0.02% of 320,000 active. potentiation, % at 8.33 µM. AID 540277. TRPV1-expressing cells, Fluo-8 calcium influx, capsaicin EC20 potentiation. Q8NER1; in the data active = potentiation above about 80%; also: 0% is about no effect
Target sequence (Q8NER1 whole entry, looked up): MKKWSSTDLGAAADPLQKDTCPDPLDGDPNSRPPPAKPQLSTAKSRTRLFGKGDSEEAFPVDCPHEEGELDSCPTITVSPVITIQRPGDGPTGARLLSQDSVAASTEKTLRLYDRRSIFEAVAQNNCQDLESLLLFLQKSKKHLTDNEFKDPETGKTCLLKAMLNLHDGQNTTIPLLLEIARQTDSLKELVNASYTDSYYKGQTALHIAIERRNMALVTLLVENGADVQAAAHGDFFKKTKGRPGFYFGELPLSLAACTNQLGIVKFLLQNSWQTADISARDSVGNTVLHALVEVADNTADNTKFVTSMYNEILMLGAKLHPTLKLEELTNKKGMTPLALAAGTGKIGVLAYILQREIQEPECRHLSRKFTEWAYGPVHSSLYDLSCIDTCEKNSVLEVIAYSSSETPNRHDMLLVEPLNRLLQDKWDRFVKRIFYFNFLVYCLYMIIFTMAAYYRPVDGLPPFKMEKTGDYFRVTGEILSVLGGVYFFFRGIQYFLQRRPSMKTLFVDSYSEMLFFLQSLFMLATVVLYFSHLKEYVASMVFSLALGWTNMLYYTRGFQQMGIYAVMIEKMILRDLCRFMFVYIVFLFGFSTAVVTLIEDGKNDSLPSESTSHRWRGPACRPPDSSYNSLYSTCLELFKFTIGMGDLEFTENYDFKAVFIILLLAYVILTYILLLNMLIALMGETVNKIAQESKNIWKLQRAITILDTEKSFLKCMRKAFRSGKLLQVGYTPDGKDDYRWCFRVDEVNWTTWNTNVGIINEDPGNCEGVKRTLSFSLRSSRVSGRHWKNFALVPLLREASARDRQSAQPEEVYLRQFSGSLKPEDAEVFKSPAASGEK
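TRPV1-expressing cells were cultured overnight at 35.5C and loaded with Fluo-8 calcium dye for 40 to 90 min at room temperature. After a 10 s baseline, compound was added and calcium influx was read kinetically for 3 min (ex 480/em 520 nm).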
D1 PAM: human D1 dopamine receptor positive modulation; P21728; HEK293 TREx D1 cells, calcium flux, dopamine EC20 potentiation; potentiation, % at 10 µM; 0.036% of 360,000 active; AID 504651; in the data active = potentiation above about 30%; also: 0% is about no effect
TRPV1 agonist: agonists of human vanilloid receptor 1 (TRPV1). AID 540275. TRPV1-expressing cells, Fluo-8 calcium influx, agonist mode. activation, % at 8.33 µM. 0.19% of 320,000 active; in the data active = activation above about 80%; also: 0% is about no effect
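Cells expressing TRPV1 were dye-loaded with Fluo-8 and read kinetically: 10 s baseline, 3 min after compound (agonist portion), then 2 min after EC20 capsaicin (allosteric enhancer portion). Calcium-bound dye fluorescence at 480/520 nm.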
D1 antag: antagonists of human D1 dopamine receptor | P21728 | activity change, negative = inhibition, % at 10 µM | 3.2% of 360,000 active | HEK293 TREx D1 cells, calcium flux, dopamine EC80; stronger effect = lower value; in the data active = activity change below about -30%; also: % is scaled to controls: 0 for no effect and ±100 for the full control effect
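After overnight tetracycline induction at 30 C, force-coupled D1 HEK293 cells took up a no-wash calcium dye at room temperature. Compounds were added and monitored 180 s, and the response to EC80 dopamine was then recorded.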
Active calls of the source: *; ? = inconclusive; nt = no result shown; ! = repeats disagree. This is a sample that favours compounds with a hit; in the whole collection about 4.2% have one here.

SMILES	D1 agonist	TRPV1 potentiator	D1 PAM	TRPV1 agonist	D1 antag
CCOc1ccc(NS(=O)(=O)c2ccc3[nH]cc(C(=O)NCc4ccco4)c(=O)c3c2)cc1	0	nt	2	nt	-48*
CN1CCN(c2ccc(S(=O)(=O)N3CCCCC3)cc2NC(=O)Cc2ccc(Cl)cc2)CC1	91*	-7	5	9	-14
Cc1nnc(N2C(=O)c3oc4ccccc4c(=O)c3C2c2cccc(OCCC(C)C)c2)s1 (stereo not given)	1	nt	0	nt	8
COc1ccc(CNC(=O)c2cc(=O)c3cc(C)ccc3o2)cc1	9	8	-2	14	-36*
COc1ccc(/C=N/NC(=O)c2ccc(-n3cnnn3)cc2)cc1	1	-21	12	?	-65*
O=C(COC(=O)Cc1ccccc1F)Nc1ccc2c(c1)OCO2	5	-9	-4	24	-37*
COc1ccc(CCNC(=O)CCc2c(C)c3cc4c(C)c(C)oc4cc3oc2=O)cc1OC	1	nt	-1	nt	-9
CCOC(=O)c1cccc(NC(=O)c2sc3nc[nH]c(=O)c3c2C)c1	2	nt	-1	nt	2
Cc1ccc(CN(C(=O)c2ccccc2Br)C2CCS(=O)(=O)C2)o1 (stereo not given)	0	nt	0	nt	-5
CC1(C)CCN2CCC(C)(C)c3c(O)ccc1c32	207*	-12	-6	?	26
CC(=O)c1cccc(NC(=O)CCS(=O)(=O)c2ccc(Br)s2)c1	7	-14	-10	?	-16
COc1cccc(-c2c(C(=O)N/N=C(\C)c3ccncc3)nnn2-c2nonc2N)c1	2	17	-2	-2	8
CN(C)c1ccc(/C=C/C(=O)c2c(O)c3ccccc3oc2=O)cc1	156*	-1	-4	19	-17
Nc1cc(S(=O)(=O)Nc2cc(Cl)ccc2Cl)ccc1N1CCCC1	4	17	-10	3	-33*
CCc1cccc(C)c1NC(=O)C1=C(C(=O)O)CCCC1	0	10	-9	0	-82*
Cc1[nH]c(C)c(S(=O)(=O)N2CCN(c3ccc(Cl)cc3)CC2)c1C(=O)N1CCCC1	0	8	0	1	-34*
Cc1ccc(CN(Cc2ccco2)C(=O)c2oc3c(C)c(C)ccc3c2C)cc1	18	nt	1	nt	-4
COc1ccccc1/C=N/NC(=O)c1ccc(N(C)S(=O)(=O)c2ccccc2)cc1	4	3	2	1	3
CCN(Cc1ccccc1)S(=O)(=O)c1ccc(F)c(C(=O)Nc2cc(C(F)(F)F)ccc2Cl)c1	19	nt	-2	nt	-30*
CN1CCC(=NOc2ccc([N+](=O)[O-])cc2)CC1	11	-25	-9	-1	-52*
COC(=O)c1ccc(N2C(=O)Cc3cc(OC)c(OC)cc3C2c2ccc(F)cc2)cc1 (stereo not given)	0	nt	-1	nt	-10
Cc1c(NC(=O)c2ccc(-c3cccc([N+](=O)[O-])c3)o2)cccc1-c1nc2cc(Cl)ccc2o1	3	nt	0	nt	-19
O=[N+]([O-])c1ccc(N/N=C/c2c[nH]c3ccccc23)cc1	81*	6	-11	19	-28
O=c1c2cn[nH]c2[nH]c(=S)n1-c1ccccc1F	1	-3	-1	2	14
Cc1ccc(N2CC(NC(=O)/C=C\c3ccc4c(c3)OCO4)CC2=O)cc1C (stereo not given)	2	nt	-1	nt	nt
SMILES	D1 agonist	TRPV1 potentiator	D1 PAM	TRPV1 agonist	D1 antag
CCc1ccc(Oc2c(C(F)(F)F)oc3c(CN4CCN(C)CC4)c(O)ccc3c2=O)cc1	17	nt	-9	nt	-5
COCCCn1c(SCc2ccccc2F)nc2c(sc3ccccc32)c1=O	3	nt	-1	nt	-9
CC(=O)NCC(=O)NNC1CC(=O)N(c2cccc(Cl)c2)C1=O (stereo not given)	1	4	31*	0	7
Cc1cc(O)ccc1Nc1nc(-c2cccs2)cs1	0	7	1	-1	-4
CCN1CCc2c(sc(-n3cccc3)c2C(C)NC(=O)Nc2ccc(C(=O)OC)cc2)C1 (stereo not given)	18	nt	-3	nt	0
Cc1nnn(C23C[C@@H]4C[C@@H](CC(C(=O)N5CCN(c6ccccc6)CC5)(C4)C2)C3)n1	0	-9	-2	7	-34*
COc1ccc2c(c1)sc1ncc(C(=O)NCc3ccc(Cl)cc3)c(=O)n12	2	nt	-1	nt	-7
O=C(CSCc1ccc(F)cc1)N1CCc2c([nH]c3ccccc23)C1c1ccc(F)cc1 (stereo not given)	3	nt	-1	nt	6
Cn1c(-c2cccc(Br)c2)cnc1NCc1cccnc1	2	?	-10	-5	-9
CCOC(=O)[C@H]1[C@H]2COc3ccc(Cl)cc3[C@@H]2N2C(=O)c3ccc(F)cc3NC(=O)[C@@]12C	1	30	-6	83*	4
CCCn1c(N)c(N(CCOC)C(=O)c2ccc(F)cc2)c(=O)[nH]c1=O	3	4	4	3	-19
COc1ccc(CNCc2cc(C)c(OC)cc2C)c(OC)c1	30*	-1	-4	5	-2
CCN1C(=O)c2ccccc2Sc2ccc(NC(=O)Nc3cc(C)cc(C)c3)cc21	0	nt	-2	nt	-1
O=C1c2cccc3c([N+](=O)[O-])ccc(c23)C(=O)N1c1ccccn1	4	nt	-11	nt	-42*
CCOC(=O)c1sc2ccccc2c1S(=O)(=O)Nc1ccc(N(C)C)cc1	3	nt	-6	nt	-1
CCOc1ccc(C(=O)c2cn(Cc3ccc(Cl)cc3)c3cc(OC)c(OC)cc3c2=O)cc1	-1	nt	1	nt	-4
O=c1oc(-c2ccco2)nc2ccccc12	2	-20	-6	11	-39*
Cc1nn(CCCC(=O)NCc2ccc(OC(C)C)cc2)c(=O)c2c1sc1ccccc12	1	nt	-1	nt	-8
COc1cccc(CNC(=O)C2CCN(c3nnc(-n4c(C)ccc4C)s3)CC2)c1OC	1	nt	-2	nt	4
Cc1ccc(S(=O)(=O)N2CCC(C(=O)NCCc3ccccn3)CC2)cc1	1	4	-7	3	-58*
Cc1ccc(N2CC(NC(=O)CCCc3ccccc3)CC2=O)cc1 (stereo not given)	-4	nt	-1	nt	nt
Cc1ccccc1NC(=O)c1cc2ccccc2o1	2	8	-11	?	5
O=C(OCc1nnc(-c2ccccc2)o1)c1cc(S(=O)(=O)N2CCOCC2)c(Cl)cc1Cl	3	9	-4	2	-34*
CN(C)C(=O)CSc1nnc2sc3ccccc3n12	2	nt	-7	nt	-3
COc1ccc(-c2nc(CSCC(=O)N3CCN(c4ccc(F)cc4)CC3)c(C)o2)cc1	4	nt	1	nt	-33*
